# Results published in PubChem BioAssay AID1379 (National Center for Advancing Translational Sciences (NCATS), 2008).
# The whole screen tested about 200,000 compounds, of which about 560 (0.28%) were called active. What follows is part of a selection rich in actives, with near analogues and random picks from the rest. A call without a number means that no potency is given here. A number with no mark means an inactive call. The call rests on the fitted dose curve; in most records, active means well fitted inhibition curve with a large enough effect; inconclusive means small, poorly fitted or top-dose-only effect; inactive means flat fitted curve, though single readings scatter.
# Target: Luciferin 4-monooxygenase (Photuris pensylvanica) (UniProt Q27757)
# Experiment: Counterscreen for Luciferase (Kinase-Glo TM) Inhibition; further: nearly all actives have a fitted effect of over 60% in size
# Conditions: ATP luminescence, 8 min; series mostly up to 38.3 µM
# Method: NCGC Assay Overview: NIH Molecular Libraries Screening Centers Network [MLSCN] NIH Chemical Genomics Center [NCGC] MLSCN Grant: None Luciferase (Kinase-Glo, Promega Corporation) was assayed for its ability to generate light using ATP and luciferin as substrates. The ATP concentration in the assay (10 uM) was within the linear range of enzyme activity for the assay conditions used.
# NCGC Assay Protocol Summary: Four uL of substrate mix (final concentration, 50 mM imidazole pH 7.2, 50 mM KCl, 7 mM MgCl2, 10 uM ATP, 0.01% Tween 20, 0.05% BSA) was dispensed into white 1536 well plates. Twenty-three nL of compound was delivered by a pin tool and 2 uL of luciferase detection mix (Kinase-Glo, Promega)) was added. Following 8-minute incubation at ambient temperature, luminescence was measured by a ViewLux (Perkin Elmer) at 5 seconds exposure/plate.
# Potency means the concentration at half of the fitted maximal effect.
Structure (SMILES),Potency,"activity change, negative = inhibition"
Cc1csc(-c2nc3ccccc3n2C)n1,4.47 µM (active),–
CC/C=C\C/C=C\C/C=C\C/C=C\C/C=C\C/C=C\CCC(=O)NCCc1ccc(O)c(O)c1,–,inactive
C/C=C(\C)C(=O)OC1C(OC(=O)C2(C)OC2C)c2cc3ccc(=O)oc3cc2OC1(C)C (stereo unspecified),–,inactive
COC(=O)C1=C(C(=O)OC)[C@@H]2N(Cc3ccccc3)c3ccccc3[C@@]23C[C@@H](C(=O)OC)N(S(=O)(=O)c2ccc(C(F)(F)F)cc2)C3=N1,–,-5.51% [at 7.66 µM]
CC1(OC(=O)c2ccc(Cl)nc2)C(=O)Cc2cc(-c3ccsc3)ncc2C1=O (stereo unspecified),–,-0.318% [at 7.66 µM]
Cc1ccc(C(=O)CNc2ccc(F)cc2)cc1,–,inactive
O=C(Oc1ccc(-c2nc(-c3ccccn3)no2)cc1)c1ccccc1,4.47 µM (active),–
COc1ccc2c(c1)O[C@@H](c1ccc3c(c1)OCO3)[C@H](OC(=O)NCCc1ccc(OC)c(OC)c1)C2=O,–,inactive
CCCCC/C=C\C/C=C\CCCCCCCCCC(=O)O,–,inactive
CCCCC1=CC2=CC(=O)C(C)(OC(=O)CC)C(=O)C2=CN1CCCOC(C)C (stereo unspecified),–,-3.21% [at 7.66 µM]
c1ccc2[nH]c(-c3nc4ccccc4[nH]3)nc2c1,11.2 µM (active),–
COc1cccc([C@@H]2Oc3ccc(Br)cc3C(=O)[C@H]2OC(=O)NCc2ccc3c(c2)OCO3)c1,–,inactive
CC(C)(C)OC(=O)NCCCC1=CC2=CC(=O)C(C)(OC(=O)c3ccco3)C(=O)C2=CO1 (stereo unspecified),–,inactive
COc1cccc(-c2cc(=O)c3cc(NC(=O)c4ccc(C)cc4)ccc3[nH]2)c1,–,-2.75% [at 39.9 µM]
COc1cc(/C=C/CO)cc(OC)c1O[C@@H]1O[C@H](CO)[C@@H](O)[C@H](O)[C@H]1O,–,inactive
CCCCCCCC/C=C\CCCCCCCC(=O)NCC(=O)O,–,inactive
CCN(CC)c1ccc(C(=O)N/N=C/c2ccc(N3CCOCC3)cc2)cc1,–,inactive
COC(C)C(C(=O)OCC1=CCN2CC[C@H](O)[C@@H]12)C(C)C (stereo partly specified),–,inactive
Cc1ccc(-c2cccc([C@H]3[C@@H]4C=CC[C@@H](C)[C@@H]4C(=O)N3Cc3ccccc3)c2)cc1,–,2.21% [at 39.9 µM]
COc1ccc(/C=N/NC(=O)c2ccccc2)cc1OS(=O)(=O)c1ccccc1,–,inactive
CCc1ccc(/C=C2\SC(N3CCOCC3)=NC2=O)cc1,–,inactive
Brc1ccc2nc(N3CCCC3)sc2c1,–,inactive
S=C(NCCCc1cnc[nH]1)NCCCN(Cc1ccc(Cl)c(Cl)c1)c1ccc(Br)cn1,–,inactive

Structure (SMILES),Potency,"activity change, negative = inhibition"
Cc1ccc(N2CCN(C3=NC(=O)/C(=C\c4cccs4)S3)CC2)cc1,–,inactive
O=C(O)CCC(=O)O,–,0.673% [at 39.9 µM]
COc1ccccc1C(=O)NNC(=O)c1ccc(NC(=O)c2ccccc2)cc1,–,inactive
COc1ccc(C2CC(=O)Oc3ccc(C(C)(C)C)cc32)cc1 (stereo unspecified),–,inactive
CCCCC/C=C\C/C=C\C/C=C\CCCCC(=O)NCC(=O)O,–,inactive
CCCCC/C=C\C[C@H](O)/C=C/C=C/C=C/[C@@H](O)CCCC(=O)O,–,inactive
CC1=C(C/C=C(\C)CCCC(C)CCCC(C)CCCC(C)C)C(=O)c2ccccc2C1=O (stereo unspecified),–,1.77% [at 39.9 µM]
CN1c2ccccc2-c2nc3ccccc3n2C1c1ccco1 (stereo unspecified),–,inactive
Cc1ccnc(NC(=O)c2ccoc2C)c1,6.31 µM (active),–
C=CC1(C)CC(=O)C2(O)C(C)(O1)C(OC(C)=O)C(O)C1C(C)(C)CCC(O)C12C (stereo unspecified),–,inactive
COC(=O)C(C(=O)OC)[C@@H](NC=O)c1ccccc1,–,inactive
COc1ccc(C(=O)Nc2ccccc2C(=O)N/N=C/c2ccc(O)c(OC)c2)cc1,1 µM (active),–
C/C=C1\C2C=C(C)CC1(N)c1ccc(=O)[nH]c1C2 (stereo unspecified),–,inactive
Cc1occc1C(=O)Nc1nnc(C2CCCCC2)s1,–,inactive
COc1ccc(C(=O)/C=C/Nc2ccccn2)cc1,11.2 µM (active),–
COC(=O)C(C(=O)OC)C1c2ccccc2C=C(C2CC2)N1C(=O)OC (stereo unspecified),–,inactive
COc1ccc(C2=NOC3(CC(=O)N(c4ccc(C)cc4)C3=O)C2)cc1 (stereo unspecified),–,inactive
C=C/C1=C/Cc2ccccc2[C@H](C[N+](=O)[O-])C(C(=O)OC)(C(=O)OC)C1,–,inactive
CC1(OC(=O)C2CCCC2)C(=O)C=C2C=C(c3ccc(C#N)cc3)OC=C2C1=O (stereo unspecified),–,inactive
O=c1c(O)c(Br)ccc2c(Br)c(O)c(O)c(O)c12,–,inactive
Cc1cn(C2OC[C@@H](O)[C@@H]2CO)c(=O)[nH]c1=O (stereo partly specified),–,inactive
CC(=O)CC(c1ccccc1)C1C(=O)Oc2ccccc2C1=O (stereo unspecified),–,3.02% [at 39.9 µM]
OCCNc1nc2ccccc2[nH]1,–,inactive
